Assay results reported in PubChem BioAssay (NCI).
The panel holds about 79,000 compounds, 15% with a hit somewhere; the sample as a whole holds those more often. Values without a mark were called inactive. Calls of active or inactive are those of the source. Rule as the data show it: active = growth inhibition above about 70%; inactive = the rest.

Tests used:
[1] = NCI Yeast Anticancer Drug Screen. Data for the rad50 strain (AID 155);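 also: 0% = growth of vehicle-only cultures of the same strain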; conditions: S. cerevisiae rad50 strain growth inhibition, hits give high values
Procedure, shortened: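 Vehicle-treated cultures provide the reference for the growth inhibition reported for compound-exposed, repair-deficient yeast.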

[2] = NCI Yeast Anticancer Drug Screen. Data for the mec2-1 strain (AID 157); conditions: S. cerevisiae mec2-1 strain, hits give high values
Procedure, shortened: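 Yeast mec2-1 mutant treated with compound. Readout: growth inhibition vs vehicle controls.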

[3] = NCI Yeast Anticancer Drug Screen. Data for the sgs1 mgt1 strain (AID 161);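 also: 0% = growth of cultures given vehicle only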; conditions: S. cerevisiae sgs1 mgt1 strain, hits give high values
Procedure, shortened: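 Mutant yeast exposed to compound; growth scored against vehicle-only wells.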

[4] = NCI Yeast Anticancer Drug Screen. Data for the cln2 rad14 strain (AID 165);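 also: 0% = growth equal to vehicle treated cultures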; conditions: S. cerevisiae cln2 rad14 strain, hits give high values
Procedure, shortened: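 cln2 rad14 yeast strain; compound exposure; growth inhibition read vs vehicle controls.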

[5] = NCI Yeast Anticancer Drug Screen. Data for the bub3 strain (AID 167); conditions: S. cerevisiae bub3 mutant strain, hits give high values
Procedure, shortened: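 Mutant yeast screening strain plus compound; vehicle-treated cultures serve as the 0% inhibition reference.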

[6] = NCI Yeast Anticancer Drug Screen. Data for the mlh1 rad18 strain (AID 175); conditions: S. cerevisiae mlh1 rad18 strain growth inhibition, hits give high values
Procedure, shortened: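 Yeast w/ defined DNA-repair lesions; compound exposure; growth vs vehicle controls → % inhibition.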

[7] = at 5.0 µM (retest, dose inferred, filed as 0.5)
[8] = at 50.0 µM (retest, dose inferred, filed as 5.0)

| Compound | growth inhibition [1, 7] | growth inhibition [1, 8] | growth inhibition ([1]; at 50.0 µM) | growth inhibition [2, 7] | growth inhibition [2, 8] | growth inhibition ([2]; at 50.0 µM) | growth inhibition [3, 7] | growth inhibition [3, 8] | growth inhibition ([3]; at 50.0 µM) | growth inhibition [4, 7] | growth inhibition [4, 8] | growth inhibition ([4]; at 50.0 µM) | growth inhibition [5, 7] | growth inhibition [5, 8] | growth inhibition ([5]; at 50.0 µM) | growth inhibition [6, 7] | growth inhibition [6, 8] | growth inhibition ([6]; at 50.0 µM) |
| --- | --- | --- | --- | --- | --- | --- | --- | --- | --- | --- | --- | --- | --- | --- | --- | --- | --- | --- |
| CC(=O)N(N)c1ccccc1 | 8% | 56% | 57.5% | 0% | 42% | 32.2% | 4% | 53% | 33.3% | 4% | 51% | 57.7% | 7% | 77% (active) | 87.8% (active) | 20% | 87% (active) | 88.4% (active) |
| C=C1CC(C)(C)C(c2ccccc2)OC1=O (stereo not drawn) | 1% | 60% | 53% | 7% | 80% (active) | 31.7% | 8% | 98% (active) | 97.1% (active) | -4% | 25% | 5.55% | -7% | 80% (active) | 73.5% (active) | 13% | 87% (active) | 77.8% (active) |
| Oc1ccc(-c2nnc(-c3ccccc3)nn2)cc1 | -154% | -160% | 56.4% | -48% | -53% | 8.95% | -66% | -63% | -3.9% | -47% | -66% | -52.5% | -47% | -19% | 58.5% | -121% | -147% | -9.85% |
| O=c1cccccc1[O-].O=c1cccccc1[O-].O=c1cccccc1[O-].[Dy+3] | 19% | 19% | 92.8% (active) | 18% | 18% | 92.8% (active) | 14% | 14% | 91.6% (active) | 10% | 10% | 80.2% (active) | 7% | 7% | 93.2% (active) |  |  |  |
| C=C1CC2(CCOc3ccccc32)OC1=O (stereo not drawn) | 6% | 70% (active) | 80.5% (active) | 17% | 91% (active) | 89.1% (active) | 12% | 92% (active) | 95% (active) | 5% | 60% | 18.6% | 4% | 86% (active) | 88.3% (active) |  |  |  |
| COc1ccc(CCCCI)cc1 | -4% | 95% (active) | 94.6% (active) | -14% | 94% (active) | 95.2% (active) | -6% | 97% (active) | 94.2% (active) | 2% | 97% (active) | 96.4% (active) | 0% | 96% (active) | 97% (active) |  |  |  |
| [Cu+2].[O-]/N=C/c1cccc(O)c1[O-].[O-]/N=C/c1cccc(O)c1[O-] | -16% | 99% (active) | 93.8% (active) | -14% | 99% (active) | 96.7% (active) | -14% | 99% (active) | 96.8% (active) | -12% | 98% (active) | 94.8% (active) | -20% | 99% (active) | 97.7% (active) | -4% | 98% (active) | 94% (active) |
| C1=C(c2ccccc2)SC=C(c2ccccc2)S1 | -5% | -26% | -15.7% | -14% | -16% | 8.75% | -2% | 40% | -0.9% | -9% | -9% | -3.15% | 23% | 47% | 83% (active) | -6% | -8% | -5.45% |
| N#CC(C(=O)C(=O)NC1C2CC3CC(C2)CC1C3)c1c(Cl)cccc1Cl (stereo not drawn) | 1% | 7% | 31.7% | -4% | -32% | 19.8% | -1% | 3% | 21.2% | 3% | 5% | 28.6% | -1% | 5% | 0.45% | -1% | 5% | 30.6% |
| Cc1cccc(NC(=S)N/N=C(/c2ccccc2)c2ccccn2)c1 | -3% | 94% (active) | 56% | -1% | 94% (active) | 66.5% | -35% | 93% (active) | 73.2% (active) | -15% | 92% (active) | 74.7% (active) | -38% | 93% (active) | 77.4% (active) | -8% | 93% (active) | 76.8% (active) |
| CCCCCCCCCCCCS(=O)(=O)CC(Br)C(=O)c1ccco1 (stereo not drawn) | 57% | 96% (active) | 94.2% (active) | 42% | 97% (active) | 96.9% (active) | 67% | 96% (active) | 95.3% (active) | 12% | 90% (active) | 93.7% (active) | 43% | 95% (active) | 95.1% (active) | 68% | 93% (active) | 95.3% (active) |
| CCCC(/C=N/N=C(N)N)=N\N=C(N)N | -24% | -8% | -24.1% | -11% | 4% | -8.95% | -1% | -30% | -14.3% | 10% | 0% | -33.1% | -12% | -2% | -8.95% | 4% | -1% | -10.6% |
| CC(C)SC(=S)Nc1cc(C(F)(F)F)ccc1Cl | -2% | 99% (active) | 99.5% (active) | 2% | 98% (active) | 99.7% (active) | 0% | 100% (active) | 99.6% (active) | -15% | 98% (active) | 99.4% (active) | 2% | 91% (active) | 99.5% (active) |  |  |  |
| CC(C)[CH2][Ge]([Cl])([Cl])[Cl] | 1% | -8% | 98.5% (active) | 2% | -2% | 98.8% (active) | 3% | -15% | 98.7% (active) | -2% | -14% | 98.5% (active) | 3% | -3% | 99% (active) |  |  |  |
| COc1nc(N)c(N=O)c(OCc2ccccc2)n1 | 83% (active) | 97% (active) | 89% (active) | 99% (active) | 98% (active) | 92.6% (active) | 62% | 57% | 91.4% (active) | 55% | 98% (active) | 89.8% (active) | 97% (active) | 98% (active) | 91.6% (active) | 99% (active) | 97% (active) | 89.3% (active) |
| Cc1ccc2ccc3c(CCN(C)C)cc4c(c3c2c1O)OCO4 | -1% | 22% | 90.8% (active) | -4% | 57% | 67.3% | -1% | 75% (active) | 91.2% (active) | -1% | 64% | 95.2% (active) | -2% | 86% (active) | 92.5% (active) | -5% | 53% | 94.3% (active) |
| CC(=O)OCc1cc(=O)n(C)c2c3c4c(cc12)c(C)cc(=O)n4CO3 | 87% (active) | 99% (active) | 85.6% (active) | 69% | 99% (active) | 88.5% (active) | 83% (active) | 99% (active) | 91.2% (active) | 79% (active) | 97% (active) | 87.4% (active) | 86% (active) | 97% (active) | 83.8% (active) |  |  |  |
| CN(C)c1ccc(/C=C/c2ccnc3ccccc23)cc1Cl | 23% | 95% (active) | -10.1% | 4% | 97% (active) | -4.1% | 0% | 97% (active) | 66.8% | -6% | 94% (active) | -12.6% | 2% | 97% (active) | 29.4% |  |  |  |
| CCN(CC)C(=O)N1CCN(c2cccc(Cl)c2)CC1 | 4% | 58% | 74% (active) | 0% | 84% (active) | 91.2% (active) | 5% | 85% (active) | 90.2% (active) | 1% | 50% | 93% (active) | 4% | 73% (active) | 85.7% (active) |  |  |  |
| CCOC(=O)/C(=C\c1ccc(C)cc1)C(C)=O | 19% | 89% (active) | 91.1% (active) | -19% | 97% (active) | 91.8% (active) | 24% | 95% (active) | 93.1% (active) | 5% | 89% (active) | 84.7% (active) | 33% | 98% (active) | 91.2% (active) |  |  |  |
| CCC(=O)NC1=CCC(C(C)(C)C)CC1 (stereo not drawn) | 2% | -4% | 10.2% | 1% | 4% | -5.55% | 1% | 4% | -0.5% | 4% | -4% | 7.9% | 9% | 18% | 42.5% |  |  |  |
